Test results: PubChem BioAssay (NCI)
This is part of a sample that, as a whole, favours compounds with a hit. Of some 79,000 tested, about 15% had one in any assay. Activity calls are given as the source filed them. No stated cut-off is given here; in the data, active means growth inhibition above about 70%; inactive means the rest.

Columns and labels:
[1] = NCI Yeast Anticancer Drug Screen. Data for the rad52 strain (AID 147);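 further: 0% = growth of vehicle-treated control cultures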; details: S. cerevisiae rad52 mutant growth inhibition, stronger effect = higher value
Method in brief: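 Vehicle-treated cultures served as the reference for growth inhibition of compound-exposed yeast bearing a DNA repair mutation.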

[2] = NCI Yeast Anticancer Drug Screen. Data for the wt1 strain (AID 149);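 further: 0% = growth of vehicle-treated wt1 cultures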; details: S. cerevisiae wt1 strain (SPY 50644) growth inhibition, stronger effect = higher value
Method in brief: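 Readout: yeast growth inhibition, normalised to vehicle controls, in the wt1 strain exposed to test compounds.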

[3] = NCI Yeast Anticancer Drug Screen. Data for the rad50 strain (AID 155);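 further: 0% = growth of vehicle-only cultures of the same strain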; details: S. cerevisiae rad50 strain growth inhibition, stronger effect = higher value
Method in brief: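 Compounds were tested on a yeast strain with an engineered DNA damage repair alteration; the reported value is growth inhibition normalised to vehicle treatment.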

[4] = NCI Yeast Anticancer Drug Screen. Data for the mec2-1 strain (AID 157); details: S. cerevisiae mec2-1 strain, stronger effect = higher value
Method in brief: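 Vehicle-treated cultures served as reference for growth inhibition of compound-exposed mec2-1 yeast.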

[5] = NCI Yeast Anticancer Drug Screen. Data for the rad14 strain (AID 159);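 further: 0% = growth of vehicle-treated control cultures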; details: S. cerevisiae rad14 strain growth inhibition, stronger effect = higher value
Method in brief: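 Compound-treated yeast with a defined DNA-repair lesion; growth inhibition normalised to vehicle-treated cultures.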

[6] = NCI Yeast Anticancer Drug Screen. Data for the sgs1 mgt1 strain (AID 161);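 further: 0% = growth of cultures given vehicle only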; details: S. cerevisiae sgs1 mgt1 strain, stronger effect = higher value
Method in brief: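 Mutant yeast exposed to compound; growth scored against vehicle-only wells.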

[7] = NCI Yeast Anticancer Drug Screen. Data for the CLN2oe strain (AID 163);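 further: 0% = growth of vehicle-only control cultures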; details: S. cerevisiae CLN2oe strain, stronger effect = higher value
Method in brief: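 Inhibition relative to vehicle-treated yeast is reported. Cells: strain with genetic alteration in cell-cycle control, grown with compound.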

[8] = NCI Yeast Anticancer Drug Screen. Data for the cln2 rad14 strain (AID 165);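 further: 0% = growth equal to vehicle treated cultures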; details: S. cerevisiae cln2 rad14 strain, stronger effect = higher value
Method in brief: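 Each compound was tested on cln2 rad14 yeast. Inhibition of growth was calculated against vehicle-exposed controls.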

[9] = NCI Yeast Anticancer Drug Screen. Data for the bub3 strain (AID 167); details: S. cerevisiae bub3 mutant strain, stronger effect = higher value
Method in brief: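 Growth of a checkpoint-deficient yeast mutant is measured after compound exposure. Values represent inhibition relative to vehicle.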

[10] = NCI Yeast Anticancer Drug Screen. Data for the wt2 strain (AID 169);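 further: 0% = growth of vehicle-treated yeast cultures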; details: S. cerevisiae wt2 strain growth inhibition, stronger effect = higher value
Method in brief: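 Inhibition of yeast growth was determined after compound treatment, normalised to controls receiving only vehicle.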

[11] = NCI Yeast Anticancer Drug Screen. Data for the mlh1 strain (AID 171);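 further: 0% = growth of vehicle-treated control cultures of the same strain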; details: S. cerevisiae mlh1 strain growth inhibition, stronger effect = higher value
Method in brief: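 Vehicle-normalised growth inhibition of a repair- or checkpoint-altered yeast strain following compound treatment.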

[12] = NCI Yeast Anticancer Drug Screen. Data for the sgs1 strain (AID 173);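 further: 0% = growth of vehicle-only control cultures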; details: S. cerevisiae sgs1 mutant, stronger effect = higher value
Method in brief: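 Screen format: yeast with repair or checkpoint alterations, compound exposure, growth read relative to vehicle.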

[13] = NCI Yeast Anticancer Drug Screen. Data for the mlh1 rad18 strain (AID 175); details: S. cerevisiae mlh1 rad18 strain growth inhibition, stronger effect = higher value
Method in brief: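 Vehicle-treated cultures served as the reference for growth inhibition in a yeast strain carrying DNA damage repair alterations exposed to each compound.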

[14] = NCI Yeast Anticancer Drug Screen. Data for the rad18 strain (AID 177); details: S. cerevisiae rad18 mutant growth inhibition, stronger effect = higher value
Method in brief: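 Test articles were incubated with altered yeast defective in DNA damage repair. Results are given as inhibition of growth versus vehicle.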

[15] = at 5.0 µM (retest, dose inferred, filed as 0.5)
[16] = at 50.0 µM (retest, dose inferred, filed as 5.0)

Measured: growth inhibition

CCCCCCCCCCCc1nc(N)n[nH]1
inactive: [1]; at 1.2 µM -1% | [1]; at 3.7 µM -7% | [1]; at 11.0 µM 5% | [2]; at 1.2 µM -3% | [2]; at 3.7 µM -4% | [2]; at 11.0 µM 1% | [2]; at 33.0 µM 67% | [3]; at 1.2 µM -11% | [3]; at 3.7 µM -13% | [3]; [15] -181% | [3]; at 11.0 µM -7% | [4]; at 1.2 µM -4% | [4]; at 3.7 µM 1% | [4]; [15] -48% | [4]; at 11.0 µM 0% | [5]; at 1.2 µM 5% | [5]; at 3.7 µM 1% | [5]; at 11.0 µM 7% | [5]; at 33.0 µM 65% | [6]; [15] -66% | [6]; [16] 59% | [7]; at 1.2 µM -3% | [7]; at 3.7 µM -6% | [7]; at 11.0 µM -13% | [7]; at 33.0 µM 16% | [8]; [15] -79% | [8]; [16] 62% | [9]; at 1.2 µM 5% | [9]; at 3.7 µM -2% | [9]; [15] -79% | [9]; at 11.0 µM 4% | [10]; at 1.2 µM 5% | [10]; at 3.7 µM 6% | [10]; at 11.0 µM 24% | [11]; at 1.2 µM -10% | [11]; at 3.7 µM -6% | [11]; at 11.0 µM -3% | [12]; at 1.2 µM -5% | [12]; at 3.7 µM -13% | [12]; at 11.0 µM 21% | [13]; [15] -154% | [13]; [16] 20% | [14]; at 1.2 µM -12% | [14]; at 3.7 µM -5% | [14]; at 11.0 µM -7% | [14]; at 33.0 µM 68%
active: [1]; at 33.0 µM 87% | [1]; at 100.0 µM 96% | [2]; at 100.0 µM 95% | [3]; at 33.0 µM 92% | [3]; [16] 81% | [3]; at 50.0 µM 97.1% | [3]; at 100.0 µM 96% | [4]; at 33.0 µM 73% | [4]; [16] 87% | [4]; at 50.0 µM 96.7% | [4]; at 100.0 µM 93% | [5]; at 100.0 µM 96% | [6]; at 50.0 µM 80.6% | [7]; at 100.0 µM 82% | [8]; at 50.0 µM 75.9% | [9]; at 33.0 µM 75% | [9]; [16] 88% | [9]; at 50.0 µM 95.8% | [9]; at 100.0 µM 91% | [10]; at 33.0 µM 92% | [10]; at 100.0 µM 97% | [11]; at 33.0 µM 79% | [11]; at 100.0 µM 95% | [12]; at 33.0 µM 92% | [12]; at 100.0 µM 96% | [13]; at 50.0 µM 93% | [14]; at 100.0 µM 94%
